Test results taken from PubChem BioAssay (NCATS).
Results filed as inconclusive are left out. Activity calls are given as the source filed them. Unless noted, no rule for the calls is given here.

Tests used:
[1] = qHTS profiling of the MIPE4 collection as inhibitors of Plasmodium falciparum (3D7) proliferation (AID 743344);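 also: scaled between DMSO vehicle wells and 0.29 µM artemisinin as full inhibition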; details: P. falciparum 3D7 in erythrocytes, SYBR Green DNA fluorescence, 72 h; at 28.5 µM unless noted
In short: (§1)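 Parasite DNA was quantified by SYBR Green I fluorescence (ex 485, em 535 nm) after overnight lysis in saponin/Triton buffer at room temperature. Cultures at 0.3% parasitemia and 2.5% hematocrit were first exposed to compound for 72 h at 37 C; signals were normalised to artemisinin (0.29 uM) and vehicle wells.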

[2] = qHTS profiling of the MIPE4 collection as inhibitors of Plasmodium falciparum (DD2) proliferation (Rep 2) (AID 743346); details: P. falciparum Dd2 in erythrocytes, SYBR Green DNA, 72 h; at 28.5 µM unless noted
In short: as §1

[3] = High-throughput drug toxicity screening in the BPDCN cell line Gen2.2 (AID 1224824); details: Gen2.2 BPDCN cells; at 45.8 µM (top of the series) unless noted
In short: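 CellTiter-Glo luminescence after 48 h compound exposure of Gen2.2 cells; percent activity set with DMSO as 100% and bortezomib (9.2 uM final) as 0%. Cells seeded at 500 per well, RPMI + 10% FBS, 37 °C.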

[4] = High-throughput drug toxicity screening in the BPDCN cell line Cal-1 (AID 1224825); details: Cal-1 BPDCN cell viability, qHTS; at 45.8 µM (top of the series) unless noted
In short: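 CellTiter-Glo luminescence after 48 h compound exposure; percent activity scaled with DMSO as 100% and bortezomib (9.2 uM final) as 0%. Cal-1 cells seeded at 500/well in RPMI, 10% FBS, no phenol red.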

[5] = qHTS assay for measurement of the activity of small molecule inhibitors on Zika virus induced Caspase-3 activity in human astrocytoma cells (AID 1224859; active = well fitted curve in the direction sought with a large enough effect; an effect the other way counts as inactive or inconclusive;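 also: plate controls were ZIKV-infected untreated cells for no effect and uninfected cells for full effect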)
In short: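 Caspase activation in ZIKV-infected SNB-19 cells (2 FFU/cell, 6 h) measured by Caspase-Glo 3/7 luminescence after 30 min RT; compound pre-incubated 1 h; normalised to uninfected and infected controls.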

[6] = qHTS Screen of the MIPE 4.0 Collection Against Ewings Sarcoma (RDES) (AID 1259252; active = well fitted curve in the direction sought with a large enough effect; an effect the other way counts as inactive or inconclusive; also: nearly all actives have a fitted effect of over 35% in size; also: potency is read from the fitted curve at half-maximal effect)
In short: (§2)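 Viability screen: 48 h incubation at 37C, 95% humidity, 5% CO2 with serially titrated compound, followed by CellTiter-Glo readout.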

[7] = qHTS Screen of the MIPE 4.0 Collection Against Ewings Sarcoma (EW8) (AID 1259255; active = well fitted curve in the direction sought with a large enough effect; an effect the other way counts as inactive or inconclusive; also: nearly all actives have a fitted effect of over 35% in size; also: potency is read from the fitted curve at half-maximal effect;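 as to viability: 100% = DMSO-treated cells and 0% = medium-only wells without cells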)
In short: as §2

[8] = qHTS Screen of the MIPE 4.0 Collection Against Ewings Sarcoma (TC32) (AID 1259256; active = well fitted curve in the direction sought with a large enough effect; an effect the other way counts as inactive or inconclusive; also: nearly all actives have a fitted effect of over 45% in size; also: potency is read from the fitted curve at half-maximal effect)
In short: as §2

[9] = qHTS profiling of the MIPE4 collection as inhibitors of Plasmodium falciparum (DD2) proliferation (AID 743345); details: P. falciparum Dd2 in erythrocytes, SYBR Green DNA, 72 h; at 28.5 µM unless noted
In short: as §1

[10] = qHTS Screen of the MIPE 4.0 Collection Against Ewings Sarcoma (TC71) (AID 1259253; active = well fitted curve in the direction sought with a large enough effect; an effect the other way counts as inactive or inconclusive; also: potency is read from the fitted curve at half-maximal effect; nearly all actives have a fitted effect of over 40% in size)
In short: as §2

[11] = qHTS profiling of the MIPE4 collection as inhibitors of Plasmodium falciparum (HB3) proliferation (AID 743347);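 also: plate controls were DMSO vehicle wells for no effect and artemisinin wells for full effect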; details: P. falciparum HB3 in erythrocytes, SYBR Green DNA, 72 h; at 28.5 µM unless noted
In short: as §1

[12] = qHTS profiling for inhibitors of Plasmodium falciparum (HB3) proliferation (AID 743324; active = well fitted curve in the direction sought with a large enough effect; an effect the other way counts as inactive or inconclusive;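 also: 100% = DMSO vehicle wells and 0% = artemisinin-treated control wells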); details: Plasmodium falciparum HB3 blood-stage proliferation; at 28.7 µM (top of the series)
In short: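 SYBR Green fluorescence (485 ex/535 em) of lysed cultures, incubated overnight at room temperature in the dark, quantifies parasite DNA. Infected erythrocytes at 0.3% parasitemia and 2.5% hematocrit were exposed 72 h; values normalized to DMSO and 0.29 uM artemisinin controls.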

[13] = qHTS assay for measurement of the activity of small molecule inhibitors on Zika virus induced Caspase-3 activity in human iPSC derived neural progenitor cells (hNPCs) (AID 1224857; active = well fitted curve in the direction sought with a large enough effect; an effect the other way counts as inactive or inconclusive; also: % of control where 0% means no effect; nearly all actives have a fitted effect of over 65% in size)
In short: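 Zika virus (2 FFU/cell) infection of human iPSC-derived NPCs, 6 h, following 1 h compound preincubation. Read-out: Caspase-Glo 3/7 luminescence.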

[14] = Identifying Small Molecule Inhibitors of Pancreatic Cancer Stem Cells (SN12C, Adherent) (AID 1259358; active = well fitted curve in the direction sought with a large enough effect; an effect the other way counts as inactive or inconclusive;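 also: cell survival measured after 48 h of compound exposure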)
In short: (§3)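 Monolayer and spheroid cultures are compared. Spheroids form over 14 days in stem cell medium on hydrogel-coated low-attachment plates, then are exposed to compound for 48 h before CellTiter-Glo luminescence.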

[15] = Identifying Small Molecule Inhibitors of Pancreatic Cancer Stem Cells (Panc1, Adherent) (AID 1259362; active = well fitted curve in the direction sought with a large enough effect; an effect the other way counts as inactive or inconclusive;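 also: compound exposure lasted 48 h before the viability read; plate controls were DMSO-treated cells for no effect and cell-free media wells for full effect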); details: Potency: viability
In short: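 Adherent (2D) versus sphere (3D) formats; spheres generated 14 d in SCM beforehand. Compound transferred by pin tool after 4 h, 48 h incubation, CellTiter-Glo endpoint.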

[16] = Identifying Small Molecule Inhibitors of Pancreatic Cancer Stem Cells (A278, Adherent) (AID 1259361; active = well fitted curve in the direction sought with a large enough effect; an effect the other way counts as inactive or inconclusive;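 also: viability read after 48 h compound exposure; 100% = DMSO-treated cells and 0% = cell-free media-only wells; nearly all actives have a fitted effect of over 35% in size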)
In short: as §3

SMILES | parasite growth, % of DMSO control [1] | parasite growth, % of control (lower = inhibition) [2] | cell viability, % of control (lower = more cytotoxic) [3] | viability (% of control) [4] | Potency [5] | Potency [6] | Potency [7] | Potency [8] | parasite growth remaining, % of DMSO control (lower = more inhibition) [9] | Potency [10] | growth, % of control [11] | remaining proliferation (% of control), lower = more inhibition [12] | Potency [13] | Potency [14] | Potency [15] | IC50 (viability decrease) [16]
CC(=O)Oc1cc2c(s1)CCN(C(C(=O)C1CC1)c1ccccc1F)C2 (stereo not drawn) | 56.7% | 40.2% | 15.7% | 18.3% | inactive | 2.35 µM (active) | 3.72 µM (active) | 2.96 µM (active) | – | – | – | – | – | – | – | –
CC(C)OC(=O)CCCC=CC[C@@H]1[C@H](C=C[C@@H](O)COc2cccc(C(F)(F)F)c2)[C@H](O)C[C@@H]1O | 23.8% | 33.1% | 286% | 63.7% | inactive | inactive | – | inactive | 76.3% | 16.6 µM (active) | – | – | – | – | – | –
CC(=Cc1ccccc1)C=C1SC(=S)N(CC(=O)O)C1=O | 92.1% | 81.2% | 124% | 125% | inactive | inactive | inactive | inactive | 102% | – | 98.1% | – | – | – | – | –
COc1ccc(C2CC(c3ccccc3)=NN2c2ccc(S(N)(=O)=O)cc2)cc1 (stereo not drawn) | 50.4% | 46.5% | 76.6% | – | inactive | – | – | – | 99.9% | – | 66% | 19.1% | inactive | inactive | – | –
CC=CCC=CCCC(=O)[C@H]1O[C@@H]1C(N)=O | – | – | 7.55% | – | inactive | – | – | – | – | – | – | – | inactive | – | – | –
C=C1C(=O)OC2C=C(C)CCC=C(C)CCC12 (stereo not drawn) | – | 108% | 10.5% | – | inactive | – | 23.5 µM (active) | 20.9 µM (active) | 104% | – | – | – | inactive | – | – | –
Cc1cccc(Nc2nc(-c3ccncc3)cs2)c1 | 29.1% | 42.6% | 75.6% | – | inactive | – | – | – | 71% | – | 17.7% | – | inactive | – | – | –
O=C(Nc1cc(Cl)cc2c1[nH]c1cnccc12)c1cccnc1 | 5.73% | 10.7% | 67.6% | – | inactive | – | – | 26.4 µM (active) | 15.5% | – | 3.51% | 0.746% | inactive | – | inactive | –
COC1CCC(N(C(=O)C2CCC(C)CC2)c2cc(C3=CCCCC3)sc2C(=O)O)CC1 (stereo not drawn) | – | – | 66.7% | – | inactive | – | – | inactive | – | 20.9 µM (active) | 22.9% | – | inactive | – | – | –
COc1ccc2cccc(CCNC(C)=O)c2c1 | 56.4% | 72.6% | 206% | – | inactive | – | inactive | inactive | 101% | – | 41% | – | inactive | – | – | –
CC(C)[C@H](CO)Nc1nc(Nc2ccc(C(=O)O)c(Cl)c2)c2ncn(C(C)C)c2n1 | 29.4% | 29.5% | 9.58% | – | inactive | – | – | – | 51% | – | 18.3% | 28.6% | inactive | – | inactive | inactive
